The sample as a whole holds a higher share of hits than the screen did.
nsP2pro inh: blocks chikungunya virus nsP2 protease peptide cleavage | 1.1% of 31,000 active | Q8JUX6 | AID 1964107 | FRET peptide cleavage, nsP2pro, fluorescence 1 h | Potency, µM (titrated, usually from 24.9 µM), for inactives: at the highest dose activity change, negative = inhibition, most hits filed as inhibitors; note: nearly all actives have a fitted effect of over 60% in size
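FRET cleavage of 2.5 uM peptide 2 by 150 nM CHIKV protease domain at pH 8.0 (Tris, Tween 20). Compounds at 7 concentrations (up to 25 uM) preincubated 15 min. Fluorescence read after 1 h at room temperature.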
nsP2 cell sec: inhibits CHIKV nsP2 protease in cells; shares compounds with nsP2pro inh; Potency, µM (series often up to 51.1 µM), for the others: at the top dose activity change, negative = inhibition, actives largely listed as inhibitors; 10% of 450 active; cell-based CHIKV nsP2 protease reporter assay; note: nearly all actives have a fitted effect of over 70% in size
CHIKV NSP2 FL: inhibits full-length CHIKV NSP2 enzyme. shares compounds with nsP2pro inh. Full-length CHIKV NSP2 protease enzymatic counterscreen. Potency, µM (titrated, usually from 50.7 µM), for inactives: top-dose activity change, negative = inhibition, hits mostly inhibitors. 39% of 410 active. AID 1964101; note: nearly all actives have a fitted effect of over 65% in size
Furin counterscr: selectivity counter-screen for CHIKV nsP2 protease inhibitors: human furin | 6% of 410 active | Recombinant human furin enzymatic counterscreen, fluorogenic substrate | Potency, µM (doses to about 50.6 µM), inactives show at the highest dose activity change, negative = inhibition, usual class: inhibitors | AID 1964102 | shares compounds with nsP2pro inh
Target sequence (P09958 whole entry, looked up): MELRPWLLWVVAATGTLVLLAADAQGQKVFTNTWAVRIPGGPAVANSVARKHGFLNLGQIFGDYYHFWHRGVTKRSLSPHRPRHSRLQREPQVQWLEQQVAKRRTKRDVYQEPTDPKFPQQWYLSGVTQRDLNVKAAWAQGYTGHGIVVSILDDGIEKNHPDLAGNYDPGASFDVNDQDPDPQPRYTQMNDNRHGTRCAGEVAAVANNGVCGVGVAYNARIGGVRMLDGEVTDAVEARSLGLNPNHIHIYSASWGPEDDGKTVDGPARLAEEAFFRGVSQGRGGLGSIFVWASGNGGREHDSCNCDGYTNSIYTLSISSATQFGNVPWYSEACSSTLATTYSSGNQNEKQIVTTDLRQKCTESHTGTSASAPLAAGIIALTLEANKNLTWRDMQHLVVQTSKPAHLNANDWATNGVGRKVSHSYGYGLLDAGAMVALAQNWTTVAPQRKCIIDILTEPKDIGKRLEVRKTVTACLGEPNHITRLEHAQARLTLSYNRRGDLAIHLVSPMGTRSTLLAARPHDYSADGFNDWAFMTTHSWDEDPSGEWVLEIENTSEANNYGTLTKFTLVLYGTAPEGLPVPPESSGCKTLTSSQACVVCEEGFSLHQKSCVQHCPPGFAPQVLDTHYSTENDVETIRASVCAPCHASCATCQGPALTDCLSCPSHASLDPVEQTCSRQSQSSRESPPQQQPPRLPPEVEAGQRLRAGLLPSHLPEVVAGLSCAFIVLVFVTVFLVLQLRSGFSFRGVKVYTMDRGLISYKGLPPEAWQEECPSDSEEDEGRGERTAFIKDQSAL
nsP2 NS23 pep: selectivity test for CHIKV nsP2 protease inhibitors: endogenous NS2/3 peptide | shares compounds with nsP2pro inh | Purified CHIKV nsP2 protease, endogenous NS2/3 peptide cleavage | Potency, µM (top dose mostly 51 µM), for inactives: top-dose activity change, negative = inhibition, most hits filed as inhibitors | 34% of 410 active | AID 1964103; note: nearly all actives have a fitted effect of over 55% in size
Papain counter: inhibits papain in a CHIKV nsP2 protease selectivity counterscreen | shares compounds with nsP2pro inh | purified papain protease activity, enzymatic inhibition | Potency, µM (doses to about 51 µM), inactives show top-dose activity change, negative = inhibition, hits mostly inhibitors | 5% of 410 active | AID 1964104
nsP2pro conf qHTS: confirmation of CHIKV nsP2 protease inhibitors. shares compounds with nsP2pro inh. CHIKV nsP2 protease enzymatic activity, qHTS. Potency, µM (titrated, usually from 25.5 µM), inactives show top-dose activity change, negative = inhibition, most hits filed as inhibitors. 43% of 410 active. AID 1964105; note: nearly all actives have a fitted effect of over 75% in size
HCV NS3 counter: inhibits HCV NS3/4A protease in an nsP2pro selectivity counterscreen. shares compounds with nsP2pro inh. HCV NS3/4A protease biochemical counterscreen. Potency, µM (titrated, usually from 50.9 µM), hits mostly inhibitors. 20% of 410 active. AID 1964106; note: nearly all actives have a fitted effect of over 55% in size
* hit, by the source's call; i = inactive; ? = inconclusive; ! = a repeat was not active; [ ] = another dose, or the depositor's remark. Calls come from the whole dose curve. % is set by controls: 0 for no effect and ±100 for the full control effect; potency is the fitted concentration of half-maximal effect.

SMILES	nsP2pro inh	others
COC(=S)NCCn1c([N+](=O)[O-])cnc1C	3%
CCOC(=O)CSc1nc2ccc(NC(=O)c3ccc(Cl)cc3)cc2s1	?	nsP2 cell sec=-7%
Cc1cc(C(=O)CN2CCCC2)c(C)n1-c1ccc(F)cc1	5.6µM*!	nsP2 cell sec=-13%;CHIKV NSP2 FL=14%;Furin counterscr=-7%;nsP2 NS23 pep=-14%;Papain counter=-19%;nsP2pro conf qHTS=-1%;HCV NS3 counter=i
Cc1ccccc1C(=O)N1CCc2cc(-c3nc(NC(=O)Cc4ccccc4)sc3C)ccc21	-5%
Nc1cccc(C(OCCN2CCCCC2)c2cc3nccc(C(=O)O)c3s2)c1 (stereo not drawn)	-7%
COCCn1ccc2c(C3=CCOCC3)nc(-c3cccc4[nH]ccc34)cc21	-6%[39.2 µM]
COC(=O)C12CCC(C)C(C)C1C1=CCC3C4(C)CCC(OC(C)=O)C(C)(C)C4CCC3(C)C1(C)CC2 (stereo not drawn)	0%[10 µM]
O=S(=O)(Nc1ccc2ccccc2c1)c1ccc(NCc2cccc(Cl)c2O)cc1	4%
COC1=Cc2c(nc3n(c2=O)C(C)C(=O)NC3(O)C(C)C)OC=C1 (stereo not drawn)	?	nsP2 cell sec=-4%[33.5 µM];CHIKV NSP2 FL=0%[33.5 µM];Furin counterscr=-13%[33.5 µM];nsP2 NS23 pep=-23%[33.5 µM];Papain counter=-13%[33.5 µM];nsP2pro conf qHTS=?;HCV NS3 counter=i
Cc1ccc(C)c(-c2cc(C(F)(F)F)nn2-c2ccc(S(N)(=O)=O)cc2)c1	8%
C/C=C(\C)C(=O)O[C@H]1CC2C(=C1C)[C@H]1OC(=O)[C@](C)(O)[C@]1(O)[C@H](OC(=O)CCC)C[C@@]2(C)OC(C)=O (stereo partly drawn)	-2%[10 µM]
COc1ccc(Nc2ccc3c(n2)CN(Cc2ccccc2F)C(=O)CO3)cc1	-2%[39.2 µM]
COc1ccccc1CNc1nc(-c2ccco2)nn1S(=O)(=O)c1ccc(Cl)cc1	8.9µM*	nsP2 cell sec=17%
Cc1ccc(S(=O)(=O)c2nc(-c3ccccc3F)oc2NCc2ccccc2)cc1	-2%
CCC(CC)O[C@@H]1C=C(C(=O)O)C[C@H](N)[C@H]1NC(C)=O	9%
CC(O)(C#Cc1ccc2c(c1)N(c1nc(N)ncc1Cl)CC2)c1nccs1 (stereo not drawn)	5µM*!	nsP2 cell sec=2.1µM*;CHIKV NSP2 FL=7.3µM*;Furin counterscr=?;nsP2 NS23 pep=15µM*;Papain counter=-22%;nsP2pro conf qHTS=2.2µM*;HCV NS3 counter=?
O=C1CCCC2=C1C(c1[nH]ncc1Cl)N=C(Nc1nc3cc([S+](=O)([O-])N4CCOCC4)ccc3o1)N2 (stereo not drawn)	-20%
COC(=O)[C@@]1(O)C=CC[C@@H]2[C@@]3(C)C[C@@H](c4ccoc4)OC(=O)[C@H]3CC[C@]21C	2.7µM*	nsP2 cell sec=5%[33.5 µM];CHIKV NSP2 FL=-23%[33.5 µM];Furin counterscr=2%[33.5 µM];nsP2 NS23 pep=4%[33.5 µM];Papain counter=1%[33.5 µM];nsP2pro conf qHTS=?;HCV NS3 counter=i
Cc1ccc(-c2ccc3c(c2)C=C(C(=O)Nc2ccc(C[N+](C)(C)C4CCOCC4)cc2)CCC3)cc1	235%
Cc1nccn1CC1CCc2c(c3ccccc3n2C)C1=O (stereo not drawn)	61%
C=CC(=O)N1CCC([C@@H]2CCNc3c(C(N)=O)c(-c4ccc(Oc5ccccc5)cc4)nn32)CC1	-5%
O=C(c1ccc2ccccc2n1)N1CCC(n2cc(-c3nc(-c4ccccc4)no3)nn2)C1 (stereo not drawn)	i
Cc1ccccc1C1=CCN(C)CC1	-4%
Cc1ccc(S(=O)(=O)Nc2cc(Cl)c(O)c3ccccc23)c(C)c1	2.5µM*	nsP2 cell sec=6.5µM*;CHIKV NSP2 FL=7.3µM*;Furin counterscr=-15%;nsP2 NS23 pep=1.8µM*;Papain counter=-10%;nsP2pro conf qHTS=2.2µM*;HCV NS3 counter=?
Cn1c(CCCC(=O)O)nc2cc(N(CCCl)CCCl)ccc21	9.9µM*	nsP2 cell sec=-9%;CHIKV NSP2 FL=16µM*;Furin counterscr=5%;nsP2 NS23 pep=?;Papain counter=253%;nsP2pro conf qHTS=8µM*;HCV NS3 counter=?
SMILES	nsP2pro inh	others
Cc1cc(CC(C)C[Si](C)(O[Si](C)(C)C)O[Si](C)(C)C)c(O)c(-n2nc3ccccc3n2)c1 (stereo not drawn)	2%[5.1 µM]
Cc1cc(-c2noc(CNC(=O)c3cc(-c4ccco4)[nH]n3)n2)no1	5µM*	nsP2 cell sec=?;CHIKV NSP2 FL=-3%;Furin counterscr=-8%;nsP2 NS23 pep=-32%;Papain counter=0%;nsP2pro conf qHTS=-8%;HCV NS3 counter=10µM*
CC1=C(C(=O)O)N2C(=O)[C@@H](NC(=O)[C@H](N)c3ccc(O)cc3)[C@H]2SC1	-23%
CN(Cc1ccc(-c2ccc(C#N)cc2)o1)c1ccc(N2CCN(C(=O)OC(C)(C)C)CC2)cc1	-4%
Cc1ccc([S+](=O)([O-])n2cc(Cc3ccc(-c4ccccc4)cc3)c3ccccc32)cc1	1%
C=CC(C)(C)c1[nH]c2ccccc2c1C1=C(O)C(=O)C(c2c[nH]c3c(CC=C(C)C)cccc23)=C(O)C1=O	?	nsP2 cell sec=19%;CHIKV NSP2 FL=32%;Furin counterscr=-12%;nsP2 NS23 pep=i;Papain counter=2.6µM*;nsP2pro conf qHTS=121%;HCV NS3 counter=4.1µM*
Brc1sc2c(c1-c1nc3ccccc3s1)CCNC2	-10%
CCOc1cc(C)c(C(C)C)cc1S(=O)(=O)n1ccnc1CC	-19%
CCN1CCCCC12Cc1ccccc1CN(S(=O)(=O)c1ccccc1)C2 (stereo not drawn)	-9%
CCc1noc(-c2cn(C3CCN(C(=O)Cc4cccc(OC)c4)CC3)nn2)n1	1%
C[C@@H](CO)Nc1cc2c(cc1[S+](=O)([O-])Nc1ccc(Cl)c(Cl)c1)CCC(=O)N2	-2%
CCOC(=O)c1cccc(CNc2ccc(N(C)C(=O)Nc3ccccc3)cc2)c1	?	nsP2 cell sec=?;CHIKV NSP2 FL=-13%;Furin counterscr=-11%;nsP2 NS23 pep=-8%;Papain counter=?;nsP2pro conf qHTS=-3%;HCV NS3 counter=i
CCCCN(C)C(=O)c1c(C)sc2ccn(CCC)c(=O)c12	-17%
CSc1cnc(-c2ccccc2C(C)C)nc1NCc1ccc(-c2cccnc2)cc1	i
COc1ccc(C(=O)N(Cc2ccco2)Cc2ccco2)c(O)c1	5µM*	nsP2 cell sec=21µM*;CHIKV NSP2 FL=?;Furin counterscr=-7%;nsP2 NS23 pep=?;Papain counter=-6%;nsP2pro conf qHTS=?;HCV NS3 counter=?
O=C(Nc1ccccc1)N[C@H]1CO[C@H]2[C@@H]1OC[C@@H]2Nc1nccc(-c2cccs2)n1	50%[39.2 µM]
Cn1nc(C(=O)NC2CC2)c2c1CN(C(=O)Cc1cccc(F)c1)C2	-10%
OC1CC(c2cccc(F)c2)N(Cc2ccc(-c3ccn[nH]3)o2)C1 (stereo not drawn)	?	nsP2 cell sec=-2%;CHIKV NSP2 FL=-40%;Furin counterscr=-6%;nsP2 NS23 pep=?;Papain counter=-7%;nsP2pro conf qHTS=?;HCV NS3 counter=i
COC(=O)c1ccccc1C(=O)Nc1nc(-c2ccccc2)cs1	i
CC[N+]1(C/C2=C/CCCCCC2)CCC(NC(=O)C2c3cc(Cl)ccc3Oc3ccc(Cl)cc32)CC1 (stereo not drawn)	25%

Bioassay records as filed in PubChem.
